Growth data for 13 molecules are collected here from PubChem BioAssay (NCI).

Molecules are shown by their SMILES. “And” between values parts separate entries of the source, which are not always exact repeats. Identical values can stand only once. This is part of a sample that, as a whole, favours compounds with a hit. Of some 83,000 tested, about 20% had one in any assay.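 96-well plates, one dose, 48 hours. Percent growth reported; active if below 10.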 The source made the active and inactive calls.

Common to all, as to test: NCI-60 one-dose screen, 48 h (100 = growth as untreated, 0 = no growth, -100 = all killed)
The test system of one assay is T-47D breast. Particulars: 10 µM.
Another assay deals with BT-549 breast. The note with it: 10 µM.
The next assay concerns MDA-MB-435 melanoma. Particulars: 10 µM.
Another assay has as its system SW-620 colon. The note with it: 10 µM.
A further assay concerns MCF7 breast.
Another assay has as its system HCT-116 colon. Particulars: 10 µM.
For the next assay, the system named is HCC-2998 colon. Particulars: 10 µM.
A further assay deals with KM12 colon. Particulars: 10 µM.

Turning to `NC1=C(Cl)C(=O)c2ccccc2C1=O`, the growth with T-47D breast is 86.8% (inactive); in the assay with BT-549 breast it was 82.7% (inactive); in the assay with MDA-MB-435 melanoma, -87.5% (active); with SW-620 colon, 86.8% (inactive); with MCF7 breast (10 µM), 48.3% (inactive); with HCT-116 colon it was 54.4% (inactive). In addition, the growth in the assay on HCC-2998 colon was 101% (inactive); in the assay on KM12 colon, 65.3% (inactive).

For the molecule `OCC(O)C(O)C(O)C(/C=N/Nc1ccccc1)=N/Nc1ccccc1` (stereo not given), the growth is 57.9% (inactive) in the assay with T-47D breast; 88.9% (inactive) with BT-549 breast; 78% (inactive) in the assay with MDA-MB-435 melanoma; 88.3% (inactive) with SW-620 colon; 88.3% (inactive) with MCF7 breast (10 µM); 84.4% (inactive) with HCT-116 colon. In addition, the growth was 84.2% (inactive) in the assay on HCC-2998 colon and 75.1% (inactive) in the assay on KM12 colon.

`OCC1OC(n2cnc3c(=S)nc[nH]c32)C(O)C1O` (stereo not given): the growth in the assay with T-47D breast is 100% (inactive) and 57.7% (inactive); in the assay on BT-549 breast it was 105% (inactive) and 66.2% (inactive); in the assay on MDA-MB-435 melanoma, 106% (inactive) and 35.3% (inactive); with SW-620 colon, 104% (inactive) and 76.6% (inactive); in the assay with MCF7 breast (10 µM), 108% (inactive) and 20.9% (inactive); with HCT-116 colon it was 117% (inactive) and 39.8% (inactive). For the same molecule, the growth in the assay on HCC-2998 colon was 100% (inactive) and 45.5% (inactive); in the assay with KM12 colon, 108% (inactive) and 60.4% (inactive).

`CCO/C=C1\SC(=S)N(c2cccc(O)c2)C1=O`: the growth was 87.4% (inactive) in the assay on T-47D breast; 93.8% (inactive) in the assay with BT-549 breast; 102% (inactive) with MDA-MB-435 melanoma; 112% (inactive) with SW-620 colon; 84.1% (inactive) in the assay on MCF7 breast (10 µM); 96.9% (inactive) in the assay with HCT-116 colon. Further, the growth in the assay on HCC-2998 colon was 111% (inactive); with KM12 colon, 97.2% (inactive).

Take `COC(=O)C1=COC(C)C2C[n+]3ccc4c([nH]c5ccccc54)c3CC12` (stereo not given): the growth is 100% (inactive) and 91.5% (inactive) in the assay on T-47D breast; 107% (inactive) and 102% (inactive) with BT-549 breast; 106% (inactive) and 109% (inactive) with MDA-MB-435 melanoma; 100% (inactive) and 84% (inactive) in the assay with SW-620 colon; 96% (inactive) and 79.2% (inactive) in the assay with MCF7 breast (10 µM); 28.2% (inactive) and 1% (active) in the assay on MCF7 breast (100 µM). The growth in the assay with HCT-116 colon was 98.4% (inactive) and 99.5% (inactive); in the assay on HCC-2998 colon, 111% (inactive) and 94.1% (inactive); with KM12 colon, 102% (inactive) and 97.8% (inactive).

With `Nc1c2ccccc2nc2ccccc12`, the growth is 13.3% (inactive) and 30.4% (inactive) and 32.3% (inactive) with T-47D breast; 33.8% (inactive) and 69.9% (inactive) and 83.1% (inactive) with BT-549 breast; 6.39% (active) and 30% (inactive) and 48.5% (inactive) with MDA-MB-435 melanoma; 2.21% (active) and 14.3% (inactive) and 26.8% (inactive) in the assay on SW-620 colon; 2.34% (active) and 7.36% (active) and 9.98% (active) in the assay with MCF7 breast (10 µM); 7.6% (active) and 17.9% (inactive) and 18.2% (inactive) with HCT-116 colon. Moreover, the growth in the assay on HCC-2998 colon was 37.9% (inactive) and 24.7% (inactive) and 40.8% (inactive); with KM12 colon it was 19.1% (inactive) and 46.2% (inactive).

For `CCN(CC)c1ccc(NC(C(=O)c2ccccc2)c2ccccc2)cc1` (stereo not given), the growth with T-47D breast is 8.44% (active); in the assay with BT-549 breast, 2.75% (active); in the assay on MDA-MB-435 melanoma, 3.95% (active); with SW-620 colon, 6.54% (active); in the assay with MCF7 breast (10 µM), 11.1% (inactive); in the assay with HCT-116 colon it was -19.6% (active). Moreover, the growth in the assay with HCC-2998 colon and in the assay on KM12 colon was 65.1% (inactive) throughout.

On to `CN(C)C(=S)SC(=S)N(C)C`, for which the growth is 67% (inactive) and 96.3% (inactive) in the assay with T-47D breast; 109% (inactive) and 115% (inactive) in the assay with BT-549 breast; 94.6% (inactive) and 93% (inactive) in the assay with MDA-MB-435 melanoma; 102% (inactive) and 96% (inactive) in the assay on SW-620 colon; 35.3% (inactive) and 71.2% (inactive) with MCF7 breast (10 µM); 87% (inactive) and 67.7% (inactive) with HCT-116 colon. Moreover, the growth was 96.7% (inactive) and 107% (inactive) in the assay on HCC-2998 colon; 110% (inactive) and 97.3% (inactive) in the assay on KM12 colon.

On to `Cc1nc(N=C(N)N)nc2ccc3ccccc3c12`, for which the growth with T-47D breast was -10.6% (active); in the assay on BT-549 breast it was 13.7% (inactive); with MDA-MB-435 melanoma, -4.72% (active); in the assay on SW-620 colon it was 9.65% (active); in the assay on MCF7 breast (10 µM), -18.1% (active); with HCT-116 colon, 5.64% (active). Further, the growth was 13.3% (inactive) with HCC-2998 colon and -9.2% (active) in the assay on KM12 colon.

As to `Cc1cc(O)c(C(C)C)cc1Cl`, the growth is 98.8% (inactive) in the assay on T-47D breast; 111% (inactive) in the assay on BT-549 breast; 99.2% (inactive) in the assay on MDA-MB-435 melanoma; 105% (inactive) in the assay with SW-620 colon; 104% (inactive) in the assay with MCF7 breast (10 µM); 98.9% (inactive) in the assay on HCT-116 colon. For the same molecule, the growth is 101% (inactive) in the assay on HCC-2998 colon and 112% (inactive) with KM12 colon.

For the molecule `O=[N+]([O-])C1=C(c2ccccc2)SC=C(c2ccccc2)S1`, the growth with T-47D breast is 51.9% (inactive); with BT-549 breast, 55.3% (inactive); in the assay on MDA-MB-435 melanoma, 75.3% (inactive); in the assay on SW-620 colon it was 62.5% (inactive); in the assay with MCF7 breast (10 µM) it was 51.6% (inactive); in the assay on HCT-116 colon it was 67% (inactive). Besides, the growth in the assay on HCC-2998 colon was 108% (inactive); with KM12 colon it was 81.3% (inactive).

As for `CCCCCCCCCCCCSC(=NC)NC`, the growth is -7.65% (active) and 49.6% (inactive) with T-47D breast; 45.3% (inactive) and 86.4% (inactive) with BT-549 breast; -15.7% (active) and 43.4% (inactive) with MDA-MB-435 melanoma; -25.5% (active) and 32.3% (inactive) in the assay on SW-620 colon; -9.44% (active) and 22.6% (inactive) in the assay with MCF7 breast (10 µM); 1.94% (active) and 47.4% (inactive) with HCT-116 colon. The growth with HCC-2998 colon was -54.8% (active) and -34.7% (active); in the assay with KM12 colon it was 17.1% (inactive) and 44.8% (inactive).

Turning to `CCCCCCCCCCSC(=N)N`, the growth in the assay with T-47D breast was -5.33% (active); in the assay with BT-549 breast, 85.9% (inactive); with MDA-MB-435 melanoma, 30% (inactive); with SW-620 colon, -5.44% (active); in the assay with MCF7 breast (10 µM), 8.06% (active); with HCT-116 colon, 23.4% (inactive). Also, the growth in the assay on HCC-2998 colon is -27.2% (active); in the assay on KM12 colon, 23.2% (inactive).
